According to PubChem BioAssay (NCI):
Compounds without any hit were thinned out: in the full panel of roughly 83,000, 20% have a hit.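 Activity criterion: percent growth below 10, measured after cells in 96-well plates were exposed to a single compound concentration for 48 hours.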 Activity calls are given as the source filed them.

These compounds were tested on SK-MEL-28 melanoma (assay: NCI-60 one-dose screen, 48 h (100 = growth as untreated, 0 = no growth, -100 = all killed)). Conditions: 10 µM unless noted.
C#C[C@]1(O)CC[C@H]2[C@@H]3CC=C4c5sc(Nc6cc(C)cc(C)c6)nc5CC[C@]4(C)[C@H]3CC[C@@]21C was tested, and the growth was -37.9% (active).
For CCCC[n+]1ccc(SCC(=O)n2ccc3ccccc32)c2ccccc21, the growth was 109% (inactive).
In the case of CC(C)(C)c1cc(NC(=O)Nc2ccc(-c3cn4c5c(sc4n3)CCc3cn(CCCN4CCCCC4)cc3-5)cc2)no1, the growth is reported as -89.8% (active).
In the case of CCCCCCNC(=O)Oc1ccc(/C(=C(/C)c2ccc(OC)cc2)c2ccc(OCCN3CCCCCC3)cc2)cc1, the growth is reported as -36.1% (active).
With Cn1cc(-c2cc3ncnc(Nc4ccc(CC(=O)Nc5nc(C(C)(C)C)cs5)cc4)c3s2)cn1 the growth was 68.9% (inactive).
For O=C(CCCCCC/C=C\c1csc(Br)n1)NO, the growth was 92.4% (inactive).
With COc1ccc(C(=O)c2c(N)c(C#N)cn2-c2ccc(Cl)cc2Cl)cc1 the growth was 97.9% (inactive).
In the case of Cc1ccc2c(n1)C(=O)C(Cl)=C(Nc1cccc(C(F)(F)F)c1)C2=O, the growth is reported as 78.5% (inactive).
For O=C1[C@H]2Cc3c([nH]c4ccccc34)[C@H](c3ccc(Cl)cc3)N2C(=O)CN1C1CCN(CC2CCCCC2)CC1, the growth was 83.2% (inactive).
In the case of COc1ccc(/C=N/NC(=O)c2c(N)nn(C)c2Nc2ccccc2)cc1, the growth is reported as 57.5% (inactive).
Fc1ccc2nc(-c3cnn4cccnc34)sc2c1 was tested, and the growth was 117% (inactive).
In the case of O=C(/C=C/c1cccc(F)c1)c1cccc(OCCCCOc2cccc(C(=O)/C=C/c3cccc(F)c3)c2)c1, the growth is reported as 105% (inactive).
With O=C(COc1ccc(/C=C2\C(=O)Nc3ccc(Cl)cc32)cc1)Nc1ccc(Cl)cc1 the growth was 78.6% (inactive).
O=C(Nc1cccc(Cl)c1)Nc1nc2cc([N+](=O)[O-])ccc2o1 was tested, and the growth was 36.2% (inactive).
In the case of COc1ccc(NC(=O)CCCCCCNC(=O)C(O)(O)C(F)(F)F)cc1, the growth is reported as 40% (inactive).
In the case of CC(=O)N(O)CCCCCNC(=O)CCC(=O)N(O)CCCCCNC(=O)CCC(=O)N(O)CCCCCN(CCCCCCCCCC[P+](c1ccccc1)(c1ccccc1)c1ccccc1)CCCCCCCCCC[P+](c1ccccc1)(c1ccccc1)c1ccccc1, the growth is reported as 13.4% (inactive).
In the case of Cc1cc(Br)ccc1-n1cc(C#N)c(N)c1C(=O)c1ccc(Br)cc1, the growth is reported as 102% (inactive).
In the case of CN(C)S(=O)(=O)c1ccc(-c2nc(C(Cl)Cl)nc3cc(-c4ccccc4)nn23)cc1, the growth is reported as -4.08% (active).
CN1CCN(c2ccc(Nc3nc(NCCNC(=O)c4ccc(F)cc4)c4sccc4n3)cc2)CC1 was tested, and the growth was -8.89% (active).
O=[N+]([O-])c1ccc(NC(=S)NNC(=S)Nc2ccc(Br)cc2)cc1 was tested, and the growth was 102% (inactive).
C/C(=N\NC(=O)/C=C/CC(=O)O)c1nnn(-c2ccc([N+](=O)[O-])cc2)c1C was tested, and the growth was 114% (inactive).
CN1CCN(c2ccc(Nc3nc(NCCCNS(=O)(=O)c4ccc(F)cc4)c4sccc4n3)cc2)CC1 was tested, and the growth was -42.9% (active).
In the case of N#CC1=C2NCCCNc3oc(nc3C#N)Cc3ccccc3CC(=N1)O2, the growth is reported as 102% (inactive).
For COc1ccccc1/C=C1\Oc2ccc(O)c(O)c2C1=O, the growth was 94% (inactive).
For COc1ccc(NC2=C(Br)C(=O)C(C)=C(C)C2=O)cc1OC, the growth was 112% (inactive).
With O=C(Nc1ccc(N=Cc2c(O)[nH]c3ccccc23)cc1)Nc1ccc(S(=O)(=O)Nc2ncccn2)cc1 the growth was 120% (inactive).
With NC(=O)c1c(NC(=O)c2ccc(C(F)(F)F)cc2)sc2c1CCC(=O)C2 the growth was 4.03% (active).
For O=C(/C=C/c1cccc(Br)c1)c1cccc(OCCCCOc2cccc(C(=O)/C=C/c3cccc(Br)c3)c2)c1, the growth was 110% (inactive).
O=C(CCCCCCNC(=O)c1csc(Br)n1)NO was tested, and the growth was 29.3% (inactive).
For CC1CC(=O)C2=C(C1)Nc1ccc(Br)cc1CC2c1c[nH]c2ccc(Br)cc12 (stereo not given), the growth was 57.2% (inactive).
With C#CCN(C)CCCOc1ccc(NCc2ccc(C(=O)NO)cc2)cc1Cl the growth was 24% (inactive).
For CC(=O)Nc1nc(C)c(-c2csc(Nc3ccccc3)n2)s1, the growth was 38.1% (inactive).
Cc1csc(/N=C(N)/N=C(\N)c2cccc(C#N)c2)n1 was tested, and the growth was 74.6% (inactive).
For Clc1cccc(/C=N/Nc2nc(N/N=C/c3cccc(Cl)c3)nc(N3CCCCC3)n2)c1, the growth was 96.2% (inactive).
For O=C1[C@H]2Cc3c([nH]c4ccccc34)[C@H](c3ccc(Br)cc3)N2C(=O)CN1C1CCN(CC2CCCCC2)CC1, the growth was 97.6% (inactive).
Cc1[nH]c(C(=O)Nc2ccc(C(=O)NCC3CCNCC3)cc2OC(C)C)c(Cl)c1Cl was tested, and the growth was 83.9% (inactive).
In the case of CCN(CC)S(=O)(=O)c1ccc(-c2nc(C(Cl)Cl)nc3cc(-c4ccc(F)cc4)nn23)cc1, the growth is reported as 27.9% (inactive).
With C/C(=N/N)c1nnn(-c2ccc(Br)cc2)c1C the growth was 99.2% (inactive).
In the case of CC1=C(C)C(=O)C(Nc2cccc(C)c2)=C(Br)C1=O, the growth is reported as 115% (inactive).
Cc1ccc(C(=O)Nc2ccc(CNCCN3CCNCC3)c(C(F)(F)F)c2)cc1C#Cc1cnc2cccnn12 was tested, and the growth was -68% (active).
